Test results taken from PubChem BioAssay (NCATS).
Records with an inconclusive call do not appear. Where a call stands in place of a potency, no number is given. Active and inactive are the calls of the source. The call rests on the fitted dose curve; in most records, active means well fitted inhibition curve with a large enough effect; inconclusive means small, poorly fitted or top-dose-only effect; inactive means no such curve, though single readings can be large or run the other way. Where a SMILES comes first, the peptide text is derived from it. [ ]: non-standard residue; d: D form. Ala(indol-2-yl) = N[C@@H](Cc1cc2ccccc2[nH]1)C(=O)O; Aib = CC(C)(N)C(=O)O

Each molecule was assayed on Zika virus NS2B-NS3 protease (unlinked complex) (assay: Primary screen GU Rhodamine qHTS for Zika virus inhibitors: Unlinked NS2B-NS3 protease assay (AID 1347159; further: nearly all actives have a fitted effect of over 60% in size)). Conditions: Recombinant ZIKV NS2B-NS3 protease, Rhodamine110 substrate fluorescence; series mostly up to 107 µM.
Source text: Avindra Nath, Ph.D., National Institute of Neurological Disorders and Stroke (NINDS), Bethesda, MD
Radhakrishnan Padmanabhan, Ph.D., Georgetown University (GU), Washington D.C.
Zika Virus causes congenital defects, including microcephaly and is associated with Guillain-Barre syndrome, eningoencephalitis and myelitis in infected adult. […] Using a target-based approach, we hope to establish a screening paradigm to uncover novel, cell-active NS2B-NS3 protease (Zika Virus) specific inhibitors from NCATS' collection of small molecules using qHTS.
Four assay panel was created to identify potential Zika Virus inhibitors. Namely, (1) GU unlinked NS2B-NS3 AMC tagged protease qHTS, (2) GU unlinked NS2B-NS3 Rhodamine tagged protease qHTS, (3) NINDS linked NS2B-NS3 AMC tagged protease qHTS, (4) NINDS linked NS2B-NS3 Rhodamine tagged protease qHTS. Active compounds were re-acquired and re-screened to confirm inhibition. Inhibitors were further screened against various confirmatory and counterscreens in dose response format.
Early Translation Branch (ETB)
National Center for Advancing Translational Sciences (NCATS), Rockville, MD
National Institute of Health (NIH), Bethesda, Maryland
Padmanabhan lab provided the NS2B hydrophilic domain and NS3 protease domain in a noncovalent complex used for the unlinked assay. Control compound aprotinin is obtained from Thermo Scientific (#78432; Waltham, Massachusetts). Rhodamine110 substrate ([N-Cbz]-Nle-Lys-Arg-Arg-Rhod110-Arg-Arg-Lys-Nle-[N-Cbz]) was purchased from either Genscript or Bachem.
1536-well Protease (Rhodamine110 Substrate) Assay:
Briefly, 3 microL of enzyme (25 nM final concentration), in assay buffer (10 mM Tris-HCl pH 8.0 with 0.01% Tween 20) were dispensed into a 1,536-well solid-bottom black plate (Greiner Bio One, Monroe, NC). Twenty-three nL of compounds (final concentration range 7.28 nM to 114 microM) or control Aprotinin (final concentration range 3.47 nM to 114 microM) were transferred via Wako Pin-tool (Wako Automation, Richmond, VA). Samples were incubated (room temperature, protected from light) for 15 minutes followed by a 1 microL Rhodamine110 substrate addition (1.5 microM final concentration). Plates were then immediately read on a ViewLux High-throughput CCD imager (PerkinElmer, Waltham, MA) equipped with FITC fluorescence optics (480(20) nm excitation, 540(25) nm emission), then incubated (room temperature, protected from light) for 15 minutes (~15% conversion). The change in fluorescence intensity over the 15-minute reaction period was normalized against no-inhibitor and no-enzyme controls and the resulting percent inhibition data were fitted to a 4-parameter Hill equation. Aprotinin was used as intraplate control.

Row | Structure (SMILES) | Potency | activity change, negative = inhibition
1 | CCOC(=O)c1ccc(-c2ccc(OC(=O)N(C)Cc3cccc(-c4ccncc4)c3)cc2)cc1 | inactive | –
2 | CC(C)(C)[C@]1(O)C[C@@H]2OC(=O)C[C@@]23C(=O)O[C@@H]2OC(=O)[C@@H](O)[C@]213 | inactive | –
3 | Cc1c(Cl)c(OCC(=O)N2CCN(C)CC2)nc2sc(C(=O)NC3CC3)c(N)c12 | inactive | –
4 | CN1C(=O)CN=C(c2ccccc2Cl)c2cc(Cl)ccc21 | inactive | –
5 | CO[C@@H]1[C@@H](O)[C@@H](O[C@H]2CC[C@]3(C=O)C4CC[C@]5(C)[C@@H](C6=CC(=O)OC6)CC[C@]5(O)[C@@H]4CC[C@H]3C2)O[C@@H](C)[C@H]1O[C@@H]1O[C@H](CO[C@@H]2O[C@H](CO)[C@@H](O)[C@H](O)[C@H]2O)[C@@H](O)[C@H](O)[C@H]1O (stereo not given in full) | inactive | –
6 | C=C1C(=O)OC2/C=C(\COO)CC/C=C(\COC(C)=O)CC(OC(=O)C(C)CC)C12 (stereo not given) | inactive | –
7 | CC(C)C(=O)O[C@H]1[C@@H]2[C@H](C)C(=O)O[C@@H]2C[C@@H](C)[C@@H]2C=CC(=O)[C@]21C | inactive | –
8 | C[C@]12CC[C@@H](O[C@@H]3O[C@H](CO)[C@@H](O)[C@H](O)[C@H]3O)C[C@@]1(O)CCC1C2CC[C@]2(C)[C@@H](C3=CC(=O)OC3)CC[C@]12O (stereo not given in full) | inactive | –
9 | Cc1ccccc1C1=CCN(C)CC1 | inactive | –
10 | C[C@]12CC[C@H](OC3OC(CO)C(O)C(O)C3OC3OC(CO)C(O)C(O)C3O)C[C@@H]1CC[C@@H]1C2CC[C@]2(C)[C@@H](C3=CC(=O)OC3)CC[C@]12O (stereo not given in full) | inactive | –
11 | C[C@]12CC[C@H](O)C[C@@H]1CC[C@@H]1[C@@H]2CC[C@]2(C)C(=O)CC[C@@H]12 | inactive | –
12 | C=C1C2(C)CC3C(C)(O)C4=CC(=O)OC(C)(C)C4=CCC3(C)C13C(=O)OC(C)C3(O)C2=O (stereo not given) | inactive | –
13 | CCc1nn(C)c(C(=O)NCc2ccc(Oc3ccc(C)cc3)cc2)c1Cl | inactive | –
14 | CO[C@H]1C[C@H](O[C@H]2CC[C@]3(C=O)[C@H]4CC[C@]5(C)[C@@H](C6=CC(=O)OC6)CC[C@]5(O)[C@@H]4CC[C@]3(O)C2)O[C@H](C)[C@H]1O | inactive | –
15 | C[C@]12CC[C@H](O)C[C@@]1(O)CC[C@@H]1[C@@H]2CC[C@]2(C)[C@@H](c3ccc(=O)oc3)CC[C@]12O | inactive | –
16 | CC1=CC2OC3[C@H](O)C[C@@](C)([C@]34CO4)[C@@]2(CO)[C@H](O)C1=O (stereo not given in full) | inactive | –
17 | O=S(=O)(c1ccccc1F)N1CCOc2c(N3CCNCC3)cccc21 | inactive | –
18 | C[C@@H](CN1CCC(n2c(=O)[nH]c3cc(Br)ccc32)CC1)NC(=O)[C@@H]1C[C@H]1c1ccccc1 | inactive | –
19 | C=C(CO)[C@@]12O[C@@H]1[C@@]1(C)C(=CC2=O)CC[C@@H](O)[C@@H]1C | inactive | –
20 | COc1ccc(C23CCC(=O)C=C2N(C)CC3)cc1OC (stereo not given) | inactive | –

Row | Structure (SMILES) | Potency | activity change, negative = inhibition
21 | CC1=CC2/C=C(\C)CCC(O)C(O)/C=C/C(=O)C23C(=O)NC(CC(C)C)C3C1C (stereo not given) | inactive | –
22 | CC(C)(O)/C=C/C(=O)[C@](C)(O)[C@H]1[C@H](O)C[C@@]2(C)[C@@H]3CC=C4[C@@H](C[C@H](O)C(=O)C4(C)C)[C@]3(C)C(=O)C[C@]12C | inactive | –
23 | O=C1CN=C(c2cccc(Br)c2)c2oc3ccccc3c2N1 | inactive | –
24 | CC(=O)N1N=C(c2ccc(N)cc2)c2cc3c(cc2C[C@H]1C)OCO3 | inactive | –
25 | C=CC(C)(C)c1[nH]c2c(CC=C(C)C)cc(CC=C(C)C)cc2c1C[C@@H]1NC(=O)[C@H](C)NC1=O | inactive | –
26 | COC1CCCC(C)OC(=O)Cc2cc(O)cc(O)c2C(=O)C1 (stereo not given) | inactive | –
27 | CC(C)OC(=O)c1ccnc2cc(C(OCCN3CCCCC3)c3ccccc3Cl)sc12 (stereo not given) | inactive | –
28 | CC(C)(NC(=O)[C@@H](N)Cc1ccc(O)cc1)C(=O)N[C@@H](Cc1cc2ccccc2[nH]1)C(=O)N[C@@H](Cc1ccccc1)C(=O)O (H-Y[Aib][Ala(indol-2-yl)]F-OH) | – | 11.5% [at 19.1 µM] (inactive)
29 | CC[C@@H](C)[C@H]1C(=O)O[C@H](C(C)C)C(=O)N(C)[C@@H](C(C)C)C(=O)O[C@H](C(C)C)C(=O)N(C)[C@@H](C(C)C)C(=O)O[C@H](C(C)C)C(=O)N1C | inactive | –
30 | CN1CCN(c2nc3ccccc3nc2Cl)CC1 | inactive | –
31 | CO[C@H]1C[C@H](O[C@H]2CC[C@]3(CO)[C@H]4CC[C@]5(C)[C@@H](C6=CC(=O)OC6)CC[C@]5(O)[C@@H]4CC[C@]3(O)C2)O[C@H](C)[C@H]1O | inactive | –
32 | C/C=C(\C)C(=O)OC1CC2C(CC=C3CC(OC4CC(OC)C(OC5CC(OC)C(OC6CC(OC)C(OC7CC(OC)C(O)C(C)O7)C(C)O6)C(C)O5)C(C)O4)CCC32C)C2(O)CCC(C(C)=O)C12C (stereo not given) | inactive | –
33 | Fc1cc(F)c2c(c1)[C@H]1C=CC[C@H]1C(c1cccnc1)N2 (stereo not given in full) | inactive | –
34 | CCC1(O)CCC2C3CCC4=CC(=O)CCC4C3CCC21CC (stereo not given) | inactive | –
35 | C/C(=C\c1csc(C)n1)[C@@H]1C[C@@H]2O[C@@H]2CCC[C@H](C)[C@H](O)[C@@H](C)C(=O)C(C)(C)[C@@H](O)CC(=O)O1 | inactive | –
36 | COc1ccc(CN(C(=O)[C@@H](N)Cc2c(C)cc(C(N)=O)cc2C)[C@@H](C)c2ncc(-c3ccccc3)[nH]2)cc1C(=O)O | inactive | –
37 | CC[C@H]1C2CC3[C@@H]4N(C)c5ccccc5[C@]45C[C@@H]([C@H]2[C@H]5O)N3[C@@H]1O | inactive | –
38 | C[C@@H]1O[C@@H](O[C@H]2CC[C@@]3(C)C(CC[C@@H]4C3CC[C@]3(C)[C@@H](C5=CC(=O)OC5)CC[C@]43O)C2)[C@H](O[C@@H]2O[C@H](CO)[C@@H](O)[C@H](O)[C@H]2O)[C@H](O)[C@H]1O (stereo not given in full) | inactive | –
39 | CCCCCn1cc(C(=O)Cc2ccccc2OC)c2ccccc21 | inactive | –
40 | CC[C@H](C)[C@H](NC(=O)[C@H]1CCCCN1C)C(=O)N(COC(=O)CC(C)C)[C@H](C[C@@H](OC(C)=O)c1nc(C(=O)N[C@@H](Cc2ccc(O)cc2)C[C@H](C)C(=O)O)cs1)C(C)C | – | 9.2% [at 2.28 µM] (inactive)
